From PubChem BioAssay (Tox21)
A number with no mark means an inactive call. Records with an inconclusive call do not appear. Where a call stands in place of a potency, no number is given. Activity calls are given as the source filed them. Unless noted, calls come from the whole dose curve.

Tests used:
[1] = qHTS assay to identify small molecule antagonists of the sonic hedgehog signaling (Shh) pathway (AID 1259369); note: nearly all actives have a fitted effect of over 45% in size; note: potency is the fitted concentration of half-maximal effect
Procedure, shortened: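 Luminescence readout: firefly Luc under Gli1 response element in 3T3Gli1-Luc cells (NIH/3T3 clone). Antagonist mode, stimulation by conditioned medium; compound exposure 24hr at 37 C, 5% CO2.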

[2] = qHTS assay to identify small molecule agonists of the androgen receptor (AR) signaling pathway in the presence of an antagonist - cell viability counter screen (AID 1259379; active = well fitted curve in the direction sought with a large enough effect in the repeat runs; an effect the other way counts as inactive or inconclusive;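 note: MDA-kb2 human breast cancer cells carrying an MMTV luciferase reporter; series mostly up to about 92 µM; nearly all actives have a fitted effect of over 25% in size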)
Procedure, shortened: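 Viability counter screen: CellTiter-Fluor fluorescence, measured in the same wells as the luciferase read-out. MDA-kb2 cells, 3,000/well, with nilutamide at 3.0uM final and compounds at 15 concentrations, 16 hr at 37C, 0% CO2.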

[3] = qHTS assay to identify small molecule agonists of the estrogen receptor beta (ER-beta) signaling pathway - cell viability counter screen (AID 1259380; active = well fitted curve in the direction sought with a large enough effect in the repeat runs; an effect the other way counts as inactive or inconclusive; note: nearly all actives have a fitted effect of over 30% in size)
Procedure, shortened: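 Luminescence read-out (CellTiter-Glo, 30 min, room temp) taken in the same wells as the beta-lactamase reporter assay; ER-beta-UAS-bla HEK293T cells exposed to DMSO-dissolved compounds for 16 hr at 37C in 2% charcoal-stripped FBS medium.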

[4] = qHTS assay to identify small molecule antagonists of the estrogen receptor beta (ER-beta) signaling pathway - cell viability counter screen (AID 1259382; active = well fitted curve in the direction sought with a large enough effect in the repeat runs; an effect the other way counts as inactive or inconclusive; note: series mostly up to about 92 µM; nearly all actives have a fitted effect of over 55% in size)
Procedure, shortened: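 Luminescent ATP read-out (CellTiter-Glo, 30 min, RT) taken in the same wells as the bla reporter assay. HEK293T ER-beta-UAS-bla cells in 2% charcoal-stripped FBS were exposed to compounds with 1nM E2 for 16 hr at 37C.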

[5] = molecular target: Estrogen receptor (Homo sapiens) (UniProt P03372); test: qHTS assay to identify small molecule agonists of the estrogen receptor alpha (ER-alpha) signaling pathway in the presence of an antagonist (AID 1259383); note: top concentration of the series differs between compounds; nearly all actives have a fitted effect of over 15% in size
Estrogen receptor (Homo sapiens), sequence (P03372 whole entry, looked up): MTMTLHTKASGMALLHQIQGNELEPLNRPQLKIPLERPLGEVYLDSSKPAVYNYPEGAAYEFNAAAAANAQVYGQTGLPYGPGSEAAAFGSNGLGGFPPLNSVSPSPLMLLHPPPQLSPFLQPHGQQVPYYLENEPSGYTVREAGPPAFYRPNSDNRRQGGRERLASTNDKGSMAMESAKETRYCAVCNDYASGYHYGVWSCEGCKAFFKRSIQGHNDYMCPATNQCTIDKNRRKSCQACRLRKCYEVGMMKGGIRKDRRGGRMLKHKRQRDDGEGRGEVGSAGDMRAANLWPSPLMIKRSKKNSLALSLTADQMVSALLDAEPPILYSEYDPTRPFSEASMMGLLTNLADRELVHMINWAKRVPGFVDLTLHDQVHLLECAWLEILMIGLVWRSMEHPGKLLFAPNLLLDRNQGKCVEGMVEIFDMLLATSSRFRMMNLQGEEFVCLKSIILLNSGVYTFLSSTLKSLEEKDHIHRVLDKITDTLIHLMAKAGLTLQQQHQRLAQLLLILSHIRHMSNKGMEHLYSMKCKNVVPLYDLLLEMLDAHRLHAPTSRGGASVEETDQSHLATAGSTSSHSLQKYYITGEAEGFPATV
Procedure, shortened: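 Luciferase luminescence (ONE-Glo, 30min at room temperature) measured in VM7Luc4E2 cells after 22hr compound exposure at 15 concentrations, with 10.0nM ICI-182,780 final present; cells express endogenous ER-alpha and carry four EREs upstream of luciferase.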

[6] = qHTS assay to identify small molecule agonists or antagonists of the thyroid stimulating hormone receptor (TSHR) signaling pathway - wild type cell line counter screen (AID 1259384)
Procedure, shortened: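 Wild-type HEK293 cells were plated 18 h at 37 C/5% CO2, pin-dosed with compound plus Ro20-1724 medium, held 30 min at room temperature, then given cAMP-d2 and anti-cAMP-cryptate; fluorescence was read after 1 h. Fifteen concentrations, triplicate.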

[7] = qHTS assay to identify small molecule agonists of the estrogen receptor alpha (ER-alpha) signaling pathway in the presence of an antagonist - cell viability counter screen (AID 1259386; active = well fitted curve in the direction sought with a large enough effect in the repeat runs; an effect the other way counts as inactive or inconclusive;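 note: series mostly up to about 92 µM; cells exposed to compounds for 22 h at 37 °C before the viability read; nearly all actives have a fitted effect of over 30% in size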)
Procedure, shortened: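 Read-out: CellTiter-Fluor fluorescence after 1hr reagent incubation, measured in the same wells as the luciferase readout. VM7Luc4E2 cells were exposed to 15 compound concentrations with 10.0nM ICI-182,780 for 22hr at 37C.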

[8] = molecular target: Progesterone receptor (Homo sapiens) (UniProt P06401); test: qHTS assay to identify small molecule agonists of the progesterone receptor (PR) signaling pathway (AID 1346784); note: nearly all actives have a fitted effect of over 30% in size
Progesterone receptor (Homo sapiens), sequence (P06401 whole entry, looked up): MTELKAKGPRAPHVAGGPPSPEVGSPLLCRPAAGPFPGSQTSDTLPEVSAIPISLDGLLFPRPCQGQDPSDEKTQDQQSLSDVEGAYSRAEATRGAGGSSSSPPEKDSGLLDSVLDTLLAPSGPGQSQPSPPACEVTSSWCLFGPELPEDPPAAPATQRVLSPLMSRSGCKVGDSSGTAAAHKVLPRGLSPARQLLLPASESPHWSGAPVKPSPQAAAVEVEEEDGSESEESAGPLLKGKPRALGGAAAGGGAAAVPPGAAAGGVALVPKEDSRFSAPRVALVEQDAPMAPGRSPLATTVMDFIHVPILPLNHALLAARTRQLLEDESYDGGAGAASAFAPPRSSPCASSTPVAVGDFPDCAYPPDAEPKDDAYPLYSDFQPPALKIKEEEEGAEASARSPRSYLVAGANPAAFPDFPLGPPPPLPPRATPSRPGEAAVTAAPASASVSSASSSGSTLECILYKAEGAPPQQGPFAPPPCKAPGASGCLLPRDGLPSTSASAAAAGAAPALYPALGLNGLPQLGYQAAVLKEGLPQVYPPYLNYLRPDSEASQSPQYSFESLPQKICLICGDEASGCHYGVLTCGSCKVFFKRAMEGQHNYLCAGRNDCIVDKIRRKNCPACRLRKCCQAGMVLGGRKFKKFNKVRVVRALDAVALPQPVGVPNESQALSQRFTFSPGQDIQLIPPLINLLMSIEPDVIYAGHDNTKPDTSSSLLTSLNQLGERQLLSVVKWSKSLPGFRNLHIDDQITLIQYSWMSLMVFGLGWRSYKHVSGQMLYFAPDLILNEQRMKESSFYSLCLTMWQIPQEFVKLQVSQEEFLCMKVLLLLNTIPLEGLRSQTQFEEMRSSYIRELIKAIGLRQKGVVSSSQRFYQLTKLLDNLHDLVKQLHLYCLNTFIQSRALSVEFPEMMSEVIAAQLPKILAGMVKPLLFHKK
Procedure, shortened: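 Fluorescence from LiveBLAzer B/G FRET substrate cleavage (2 hr, RT) reported PR activation in PR-UAS-bla HEK 293T cells treated 16 hr at 37C/5% CO2 with compounds; medium contained 2% charcoal-stripped FBS.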

[9] = qHTS assay to identify small molecule antagonists of the progesterone receptor (PR) signaling pathway - cell viability counter screen (AID 1346798; active = well fitted curve in the direction sought with a large enough effect in the repeat runs; an effect the other way counts as inactive or inconclusive; note: series mostly up to about 92 µM; nearly all actives have a fitted effect of over 50% in size)
Procedure, shortened: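 CellTiter-Glo luminescence; PR-UAS-bla HEK293T, 3,000 cells/well; compound + R5020, 16 hr, 37C/5% CO2; 30 min RT before read.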

[10] = qHTS assay to identify small molecule agonists of the progesterone receptor (PR) signaling pathway - cell viability counter screen (AID 1346799); note: nearly all actives have a fitted effect of over 45% in size
Procedure, shortened: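 In parallel with the beta-lactamase readout, cytotoxicity toward PR-UAS-bla HEK293T cells was measured by CellTiter-Glo luminescence following 16 hr compound incubation in 2% charcoal-stripped FBS medium.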

[11] = qHTS assay to identify small molecule antagonists of the TGF-beta/Smad signaling pathway - cell viability counter screen (AID 1346824; active = well fitted curve in the direction sought with a large enough effect in the repeat runs; an effect the other way counts as inactive or inconclusive; note: nearly all actives have a fitted effect of over 50% in size)
Procedure, shortened: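 SBE-bla HEK 293T cells were plated overnight at 37 C, then given compounds in DMSO plus TGF-beta1 (added as 0.25 ng/mL solution) for 5 hr. After the bla read, CellTiter-Glo was added to the same wells and luminescence read after 30 min at room temperature.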

[12] = qHTS assay to identify small molecule agonists of the TGF-beta/Smad signaling pathway - cell viability counter screen (AID 1346829; active = well fitted curve in the direction sought with a large enough effect in the repeat runs; an effect the other way counts as inactive or inconclusive; note: top concentration of the series differs between compounds; nearly all actives have a fitted effect of over 45% in size)
Procedure, shortened: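 Compound-treated SBE-bla HEK 293T cells (5 hr, 37 C) were assessed for viability with CellTiter-Glo in parallel with the reporter read.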

[13] = qHTS assay to identify small molecule agonists of the TGF-beta/Smad signaling pathway (AID 1346859; active = well fitted activation curve with a large enough effect in the signal ratio in the repeat runs, not every such curve was filed as active; the % refers to the signal ratio; note: series mostly up to about 77 µM)
Procedure, shortened: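 After overnight seeding, SBE-bla HEK 293T cells are dosed with compounds in DMSO and kept 5 hr at 37 C, 5% CO2. LiveBLAzer-type FRET substrate is then applied for 2 hr at room temperature.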

[14] = molecular target: Thyrotropin-releasing hormone receptor (Homo sapiens) (UniProt P34981); test: qHTS assay to identify small molecule antagonists of the thyrotropin-releasing hormone receptor (TRHR) signaling pathway (AID 1346877; active = well fitted inhibition curve with a large enough effect in the repeat runs, not every such curve was filed as active; note: series mostly up to about 51 µM)
Thyrotropin-releasing hormone receptor (Homo sapiens), sequence (P34981 whole entry, looked up): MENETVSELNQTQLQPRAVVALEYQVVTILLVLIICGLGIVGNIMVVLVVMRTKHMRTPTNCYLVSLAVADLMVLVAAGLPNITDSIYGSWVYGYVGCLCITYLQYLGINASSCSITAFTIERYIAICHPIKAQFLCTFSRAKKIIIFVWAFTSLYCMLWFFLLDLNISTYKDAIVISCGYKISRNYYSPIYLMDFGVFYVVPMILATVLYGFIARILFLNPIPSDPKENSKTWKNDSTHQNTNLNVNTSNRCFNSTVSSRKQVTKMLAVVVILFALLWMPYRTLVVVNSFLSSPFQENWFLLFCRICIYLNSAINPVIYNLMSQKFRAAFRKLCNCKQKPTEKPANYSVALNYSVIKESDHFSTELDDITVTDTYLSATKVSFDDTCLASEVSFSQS
Procedure, shortened: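 HEK293/TRHR cells, 18 h, 37 °C; Ca2+ dye 2 h; cpd 5 min RT; TRH 1 nM final; fluorescence read 3 min, 1 s intervals; 15 concs, triplicate.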

[15] = molecular target: Thyrotropin-releasing hormone receptor (Homo sapiens) (UniProt P34981); test: qHTS assay to identify small molecule agonists of the thyrotropin-releasing hormone receptor (TRHR) signaling pathway (AID 1346891);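 note: HEK293 cells expressing TRHR with calcium dye readout; series mostly up to about 58 µM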
Procedure, shortened: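 Compounds were tested as agonists at 15 concentrations, in triplicate, on TRHR-Hek293 cells; calcium-sensitive dye fluorescence was recorded for 3 min following addition.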

[16] = molecular target: Estrogen receptor beta (Homo sapiens) (UniProt Q92731); test: qHTS assay to identify small molecule antagonists of the estrogen receptor beta (ER-beta) signaling pathway (AID 1259378; active = well fitted inhibition curve with a large enough effect in the signal ratio in the repeat runs, not every such curve was filed as active; the % refers to the signal ratio)
Estrogen receptor beta (Homo sapiens), sequence (Q92731 whole entry, looked up): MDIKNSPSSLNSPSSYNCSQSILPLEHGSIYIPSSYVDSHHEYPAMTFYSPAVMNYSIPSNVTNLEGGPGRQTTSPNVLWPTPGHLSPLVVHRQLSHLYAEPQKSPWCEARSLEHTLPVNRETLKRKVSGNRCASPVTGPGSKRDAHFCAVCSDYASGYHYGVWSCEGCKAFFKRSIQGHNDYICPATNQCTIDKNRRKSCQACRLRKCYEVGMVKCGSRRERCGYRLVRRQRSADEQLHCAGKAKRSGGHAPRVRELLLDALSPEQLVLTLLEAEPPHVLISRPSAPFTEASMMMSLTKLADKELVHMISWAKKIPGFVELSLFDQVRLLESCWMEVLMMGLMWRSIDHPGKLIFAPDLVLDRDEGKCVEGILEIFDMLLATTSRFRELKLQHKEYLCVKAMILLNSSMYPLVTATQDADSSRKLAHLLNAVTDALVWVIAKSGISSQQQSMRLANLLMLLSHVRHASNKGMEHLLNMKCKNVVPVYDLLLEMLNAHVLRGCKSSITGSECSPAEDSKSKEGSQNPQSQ
Procedure, shortened: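 ER-beta-UAS-bla HEK293T (GripTite) cells in 2% charcoal-stripped FBS medium were preincubated 6 hr at 37C, dosed with compound, then stimulated with 1 nM E2 (final) for 16 hr; beta-lactamase reporter read by B/G FRET fluorescence after 2 hr substrate loading.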

[17] = molecular target: Thyrotropin receptor (Homo sapiens) (UniProt P16473); test: qHTS assay to identify small molecule antagonists of the thyroid stimulating hormone receptor (TSHR) signaling pathway (AID 1259385); note: nearly all actives have a fitted effect of over 20% in size
Thyrotropin receptor (Homo sapiens), sequence (P16473 whole entry, looked up): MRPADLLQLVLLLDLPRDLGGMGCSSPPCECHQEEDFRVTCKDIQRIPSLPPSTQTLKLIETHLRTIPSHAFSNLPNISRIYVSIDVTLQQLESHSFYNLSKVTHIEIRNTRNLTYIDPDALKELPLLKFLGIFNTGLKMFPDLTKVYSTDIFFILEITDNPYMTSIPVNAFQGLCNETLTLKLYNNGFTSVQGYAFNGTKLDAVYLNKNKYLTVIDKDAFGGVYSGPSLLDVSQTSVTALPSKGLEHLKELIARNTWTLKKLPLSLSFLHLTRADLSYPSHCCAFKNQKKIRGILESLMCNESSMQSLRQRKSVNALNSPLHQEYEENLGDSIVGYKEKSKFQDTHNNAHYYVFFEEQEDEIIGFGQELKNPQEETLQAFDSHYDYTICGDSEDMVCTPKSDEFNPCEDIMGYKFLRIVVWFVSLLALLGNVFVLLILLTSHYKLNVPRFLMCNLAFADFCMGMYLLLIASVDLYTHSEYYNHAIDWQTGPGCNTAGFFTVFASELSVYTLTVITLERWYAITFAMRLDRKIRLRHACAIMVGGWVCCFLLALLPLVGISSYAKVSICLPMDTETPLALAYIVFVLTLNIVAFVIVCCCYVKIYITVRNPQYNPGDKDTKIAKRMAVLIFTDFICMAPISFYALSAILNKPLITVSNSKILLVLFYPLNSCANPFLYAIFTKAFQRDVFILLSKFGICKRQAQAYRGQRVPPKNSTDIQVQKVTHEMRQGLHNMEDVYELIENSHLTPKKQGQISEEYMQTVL
Procedure, shortened: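 TSHR-HEK293 cells were plated and held 18 h at 37C/5% CO2, then given compound plus Ro20-1724 and stimulated with TSH at 1.5 ng/mL final. After 30 min at room temperature, cAMP was detected with cAMP-d2/anti-cAMP-cryptate (1 h) by fluorescence.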

[18] = molecular target: Progesterone receptor (Homo sapiens) (UniProt P06401); test: qHTS assay to identify small molecule antagonists of the progesterone receptor (PR) signaling pathway (AID 1346795; active = well fitted inhibition curve with a large enough effect in the signal ratio in the repeat runs, not every such curve was filed as active; the % refers to the signal ratio)
Procedure, shortened: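 Fluorescence intensity measured 2 hr after adding beta-lactamase FRET substrate to PR-UAS-bla HEK293T cells that had been co-treated 16 hr with compound and 1 nM R5020 (final concentration) in 2% charcoal-stripped FBS.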

[19] = molecular target: Androgen receptor (Homo sapiens) (UniProt P10275); test: qHTS assay to identify small molecule agonists of the androgen receptor (AR) signaling pathway in the presence of an antagonist (AID 1259381); note: nearly all actives have a fitted effect of over 15% in size
Androgen receptor (Homo sapiens), sequence (P10275 whole entry, looked up): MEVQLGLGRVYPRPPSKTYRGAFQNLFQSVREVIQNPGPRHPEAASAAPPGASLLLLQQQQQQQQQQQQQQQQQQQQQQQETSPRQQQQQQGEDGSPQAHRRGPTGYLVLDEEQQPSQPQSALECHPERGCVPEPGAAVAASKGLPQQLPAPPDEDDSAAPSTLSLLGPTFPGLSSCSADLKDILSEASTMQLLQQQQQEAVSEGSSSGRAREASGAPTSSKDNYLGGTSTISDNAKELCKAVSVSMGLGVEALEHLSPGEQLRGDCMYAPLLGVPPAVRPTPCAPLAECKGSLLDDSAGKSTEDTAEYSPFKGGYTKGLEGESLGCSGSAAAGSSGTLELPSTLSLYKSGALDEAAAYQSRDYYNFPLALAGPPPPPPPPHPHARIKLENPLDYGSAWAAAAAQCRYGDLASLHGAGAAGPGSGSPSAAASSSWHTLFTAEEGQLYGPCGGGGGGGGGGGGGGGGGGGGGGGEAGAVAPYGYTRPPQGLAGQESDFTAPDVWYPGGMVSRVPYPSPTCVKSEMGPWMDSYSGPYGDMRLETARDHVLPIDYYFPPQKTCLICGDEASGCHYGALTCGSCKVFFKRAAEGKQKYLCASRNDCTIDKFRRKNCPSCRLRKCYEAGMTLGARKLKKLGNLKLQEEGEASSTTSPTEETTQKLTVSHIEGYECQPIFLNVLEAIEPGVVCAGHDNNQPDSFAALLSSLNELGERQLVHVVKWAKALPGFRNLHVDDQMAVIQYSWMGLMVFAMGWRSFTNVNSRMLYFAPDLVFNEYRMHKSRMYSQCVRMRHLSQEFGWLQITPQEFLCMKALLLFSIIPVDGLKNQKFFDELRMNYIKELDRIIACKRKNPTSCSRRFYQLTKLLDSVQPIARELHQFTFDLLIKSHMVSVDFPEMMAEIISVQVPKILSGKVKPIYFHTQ
Procedure, shortened: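 Luciferase read-out (ONE-Glo, 30min room temperature) in MDA-kb2 MMTV-reporter cells; agonist mode run in presence of AR antagonist nilutamide, 3.0uM final. Compounds tested as 15-point series, 16hr exposure at 37C, 0% CO2.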

SMILES	Potency [1]	Potency [2]	Potency [3]	Potency [4]	Potency [5]	outcome [6]	Potency [7]	Potency [8]	Potency [9]	Potency [10]	Potency [11]	Potency [12]	Potency [13]	Potency [14]	outcome [15]	Potency [16]	Potency [17]	Potency [18]	outcome [19]
O=C(Oc1ccccc1)Oc1ccccc1	inactive	inactive	inactive	inactive	inactive	inactive	inactive	inactive	inactive	inactive	inactive	inactive	inactive	inactive	inactive				
COCCOc1cc2cc(C(=O)NC3CCN(C(C)C)CC3)n(CC(=O)Nc3ccc(Cl)cn3)c2cn1	15.2 µM (active)	inactive	inactive	inactive		inactive	inactive		inactive		inactive	inactive	inactive	inactive	inactive	inactive	inactive	inactive	
CCOC(=O)Cn1cccc1-c1nc(-c2ccc(OC)cc2)c(-c2ccc(OC)cc2)s1	inactive	inactive		inactive	inactive			inactive	inactive	inactive	inactive		inactive	inactive	inactive			inactive	inactive
Nc1nc(N)nc(-c2cc(Cl)ccc2Cl)n1	inactive	inactive	inactive	inactive			inactive	inactive	inactive	inactive	inactive	inactive	inactive	inactive	inactive			inactive	
CCN(CCN)c1cccc(C)c1	7.77 µM (active)	inactive			inactive	inactive	inactive	inactive	inactive	inactive		inactive	inactive	inactive	inactive		inactive	inactive	
CC1(C)CCC[C@]2(C)[C@H]3CC(=O)O[C@]3(C)CC[C@@H]12	30.6 µM (active)	inactive		inactive	inactive	inactive	inactive	inactive		inactive	inactive			inactive	inactive		inactive		
COc1cc(/C=C/c2ccccc2)oc(=O)c1	inactive	inactive		inactive	inactive	inactive	inactive	inactive	inactive		inactive	inactive	inactive	inactive	inactive		inactive	inactive	
